Measurements from PubChem BioAssay (NCATS).
Results filed as inconclusive are left out. Entries that show only a call come without a potency. The source made the active and inactive calls. Calls come from the whole dose curve; as a rule, active = well fitted cell-killing curve with a large enough effect; inconclusive = small, poorly fitted or top-dose-only effect, or effect the other way; inactive = flat fitted curve, though single readings scatter.

Assay: Cell Viability - LYMP2-003 (AID 965);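 note: cells exposed to compounds for 24 h before reading; nearly all actives have a fitted effect of over 50% in size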
Conditions: LYMP2-003 lymphoblastoid cell viability; series mostly up to 92.2 µM
Excerpt: NIH Chemical Genomics Center [NCGC]
NIH Molecular Libraries Screening Centers Network [MLSCN]
National Institutes of Environmental Health Sciences [NIEHS]
National Toxicology Program [NTP]
We have developed a 1536-well cell-based assay for quantitative high throughput screening (qHTS) against a number of cell lines to determine in vitro cytotoxicity of small molecules. This particular assay uses a human lymphoblastoid cell line (LYMP2-003) purchased from Coriell Institute for Medical Research.
NCGC Assay Protocol Summary:
The CellTiter-Glo luminescent cell viability assay (Promega) is a homogeneous method to measure the number of viable cells in culture. The end point readout of this assay is based on quantitation of intracellular ATP, an indicator of metabolic activity, using the luciferase reaction. Luciferase catalyzes the oxidation of beetle Luciferin to oxyluciferin and light in the presence of ATP. The luminescent signal is proportional to amount of ATP present.
Using the CellTiter-Glo luminescent cell viability assay, the amount of cellular ATP was measured in the lymphoblastoid cell line with complete culture medium following compound treatment for 24 hours. The assay was performed in opaque white Kalypsys 1536-well plates. In the screen, tetraoctylammonium bromide was used as positive control. Library compounds were measured for their ability to cause acute toxicity in the cell line, as reflected by a decrease in intracellular ATP levels, in a concentration-dependent manner. […] AC50 values were determined from concentration-response data modeled with the standard Hill equation.
qHTS protocol for CellTiter Glo lymphoblastoid cellular assay
[Step] [Parameter] [Value] [Description]
1. Reagent; 5 uL; 2500 lymphoblastoid cells/well
2. Time; 5 hr; 37 C incubation
4. Controls; 23 nL; Tetraoctylammonium bromide 6.4pM to 92 uM
5. Time; 24 hr; 37 C incubation
6. Reagent; 5 uL; CellTiter Glo reagent
7. Time; 30 min; Room Temperature
8. Detection; Luminescence; Viewlux plate reader
Keywords: cell viability, cytotoxicity, lymphoblastoid cell line, luminescence, NTPHTS, NTPHTS_NCGC, NIEHS, DSSTox, MLSMR, MLSCN, NIH Roadmap, qHTS, NCGC

| Compound | Potency |
| --- | --- |
| O=C(O)/C=C/C(=O)O | inactive |
| CCCCOCCOCCSC#N | inactive |
| Nc1nc(CC(=O)O)cs1 | inactive |
| CC(C=O)Cc1ccc(C(C)(C)C)cc1 (stereo not given) | inactive |
| CCC(C)(C)OC | inactive |
| C/C=C(/C)C#N | inactive |
| O=C(O)CN(CC(=O)O)CC(=O)O | inactive |
| Nc1cc([N+](=O)[O-])ccc1C(=O)O | inactive |
| Cc1ccc2oc(=O)ccc2c1 | inactive |
| CC=O | inactive |
| CO[Si](CCCNCCC[Si](OC)(OC)OC)(OC)OC | inactive |
| CCC1CO1 (stereo not given) | inactive |
| CCN(Cc1ccccc1)c1ccccc1 | inactive |
| CC(C)C=O | inactive |
| CCCCC(CC)COC(=O)CCCCC(=O)OCC(CC)CCCC (stereo not given) | inactive |
| c1ccc2c(c1)Oc1ccccc1S2 | inactive |
| CC1CCC2CC1C2(C)C (stereo not given) | inactive |
| CCNc1cc(O)ccc1C | inactive |
| COC(=O)CS | inactive |
| CC(=O)Nc1ccc(C)cc1 | inactive |

| Compound | Potency |
| --- | --- |
| Cc1ccco1 | inactive |
| NC(=O)c1ccccc1[N+](=O)[O-] | inactive |
| CC(C)(c1cc(Br)c(OCC(Br)CBr)c(Br)c1)c1cc(Br)c(OCC(Br)CBr)c(Br)c1 (stereo not given) | inactive |
| COc1ccc(N)c(C)c1 | inactive |
| S=C([S-])NCCNC(=S)[S-].[Zn+2] | inactive |
| O=[N+]([O-])c1ccc(NCCO)c(OCCO)c1 | inactive |
| CCC(O)C(C)(C)C (stereo not given) | inactive |
| Nc1ccc([N+](=O)[O-])c(N)c1 | inactive |
| BrC/C=C/CBr | inactive |
| CCCCCNCCCCC | inactive |
| Cc1ccc(Cl)cc1N | inactive |
| O=C1OC(=O)c2c(Br)c(Br)c(Br)c(Br)c21 | inactive |
| Nc1ccccc1[N+](=O)[O-] | inactive |
| CCOc1ccccc1N | inactive |
| CCCC=O | inactive |
| CC(=O)OC(C)=O | inactive |
| O=Cc1ccc(CO)o1 | inactive |
| Cc1ccc(C)cc1 | inactive |
| COC(=O)CC#N | inactive |
| CCNc1ccccc1 | inactive |
